Survival data for 97 compounds are collected here from PubChem BioAssay AID463173 (ICCB-Longwood Screening Facility, Harvard Medical School, 2010).

About 4,300 (8.3%) of roughly 52,000 compounds were called active. The sample holds actives, similar compounds and a random draw of the others, so the mix is not that of the screen. Unmarked numbers belong to inactive results. Cut-off read from the data, not from the text of the source: active = survival mostly below about 52% (no sharp cut-off); inactive = mostly above about 56%.

The subject of the assay is DeltatarO mutant. Briefly: growth inhibition of S. aureus wild type versus tarO mutant, primary screen, teichoic acid synthesis inhibitors, RN4220, OD600 (AID 463173). The following applies: OD600, 18 h, hits give low values, screened at 18.75 µg/mL (by protocol).
For `CC(C)OCCCN1C(=O)c2[nH]nc(-c3ccccc3O)c2C1c1ccccc1F` (configuration not stated), the survival is 46%. In the case of `CCCN1CCc2nc(N3CCN(CC)CC3)ncc2C1`, the survival was 72%.

On to `O=C(O)c1ccc(NS(=O)(=O)c2ccc(Cl)c(C(=O)Nc3ccccc3)c2)cc1`, for which the survival was 73%.

With `Cc1ccccc1OCCCCn1c(C2CC(=O)N(c3ccccc3Cl)C2)nc2ccccc21` (configuration not stated), the survival was 76%.

As to `CCOc1ccccc1CNC(=O)c1ccc2nc(CCc3ccccc3)oc2c1`, the survival is 83%. With `O=C(NCc1ccccc1F)C1CCN(Cc2cc3ccccc3n2Cc2cccc(Cl)c2)CC1`, the survival is 78%. `Cc1cc(Nc2ccc(Br)c(C)c2)n2nc(-c3ccco3)nc2n1`: the survival was -5% (active). Then `O=C(c1ccco1)N(Cc1cccs1)c1ccc(F)cc1`, with 111%; and `Cc1ccc(OCc2nc3ccccc3n2Cc2ccccc2Cl)cc1`, with -8% (active); and `O=C(NCCc1ccccc1)c1ccc2c(c1)nc1n2CCOC1`, with 109%. Regarding `CCCCn1c(C2CC(=O)N(c3ccc(OCC)cc3)C2)nc2ccccc21` (configuration not stated), the survival is 63%. As for `Cc1nc2nc(SCC(=O)NCc3ccccc3)nn2c(C)c1Cc1ccccc1`, the survival was 8% (active).

With `CS(=O)(=O)c1ncc(N(Cc2ccccc2)Cc2ccco2)c(C(=O)Nc2cccc(C(F)(F)F)c2)n1`, the survival is 52%.

As to `O=c1c(NCc2cccs2)nccn1-c1ccccc1`, the survival was 68%. With `CCc1ccc(NC(=O)c2ccc(Cn3nc(N4CCN(c5ccccc5)CC4)ccc3=O)o2)cc1`, the survival is 83%. For `COC(=O)c1ccccc1NC(=O)c1cc2c(s1)-c1ccccc1OC2` the value was 39% (active); for `COC(=O)c1ccc2c(c1)N(CC(=O)Nc1cccc(Cl)c1C)C(=O)c1ccccc1S2`, 74%.

As for `CCOC(=O)c1ccccc1NC(=O)c1cc2c(s1)-c1c(C)cccc1OC2`, the survival was 137%. On to `O=C(NC1CCCCCC1)C1CCN(C(=O)N2CCOc3ccc(Cl)cc32)CC1`, for which the survival was 46% (active). Regarding `Cc1nn(CCC(=O)Nc2cccc(C#N)c2)c(C)c1S(=O)(=O)N1CCCCC1`, the survival was 88%. For the compound `CN(c1ncnc2onc(-c3cccc(Cl)c3)c12)C1CCCCC1`, the survival was -17% (active). For the compound `O=C(CSc1nncn2c1cc1occc12)Nc1ccc(F)c(Cl)c1`, the survival was 65%.

Turning to `COc1cc(OC)c(OC)cc1CN1CCc2nc(N3CCN(C)CC3)ncc2C1`, the survival was 84%. For the compound `CCc1ccc(CNCc2c(C(=O)O)n(Cc3ccc(C)cc3)c3cc(C)ccc23)cc1`, the survival was 14% (active). For the compound `COc1ccccc1N1CCN(CCCNC(=O)Cn2ncc3c([nH]c4ccccc43)c2=O)CC1`, the survival is 55%. In the case of `CCc1ccc(NC(=O)N2c3ccccc3Sc3ccccc32)cc1`, the survival is -2% (active).

Take `CC(NC(=O)c1cc2ccccn2n1)c1ccccc1` (configuration not stated): the survival is 75%. For the compound `Cc1ccc(S(=O)(=O)CCC(=O)N2CCN(c3nc4c(C)c(C)ccc4s3)CC2)cc1`, the survival is 92%. Then `O=C1CCCc2cc(S(=O)(=O)NCC3CCC(C(=O)Nc4ccccc4F)CC3)ccc2N1` (configuration not stated), with 93%; and `COc1ccc(N2CCN(CC(O)COc3ccccc3C(C)(C)C)CC2)cc1` (configuration not stated), with -8% (active); and `COc1ccc(-c2nnn3c2nc(NCc2ccccc2)c2ccccc23)cc1`, with 89%. For `Cc1ccccc1CNC(=O)C(C)n1nc(C)n2c(cc3occc32)c1=O` (configuration not stated) the value was 68%; for `O=C(NC1CCCC1)c1ccc(CSc2nc3ccncc3n2Cc2ccc(F)cc2)cc1`, 68%; for `O=S(=O)(Nc1nc2ccccc2nc1Nc1ccccc1Br)c1ccccc1`, 112%. On to `COc1ccc(CCNc2oc(/C=C/c3ccc(OC)c(OC)c3)nc2C#N)cc1`, for which the survival was 90%. Take `COc1ccc(NC(=O)c2ccc(-c3cccc(Cl)c3C)o2)cc1`: the survival is 16% (active).

Turning to `Cc1nnc(N(C)C(=O)Cc2ccc3c(c2)OCO3)s1`, the survival was 73%. Regarding `Cc1oc(-c2cccc(Cl)c2)nc1CSCC(=O)O`, the survival was 75%. For the compound `CCc1ccc(S(=O)(=O)c2nnn3c2nc(Nc2cc(OC)cc(OC)c2)c2cc(Cl)ccc23)cc1`, the survival was 102%. In the case of `O=C(CCCc1ccccc1)NC1CC(=O)N(c2cccc(F)c2)C1` (configuration not stated), the survival is 120%. Turning to `CCC(=O)N1CCc2cc(S(=O)(=O)CCC(=O)Nc3ccc(OC(F)(F)F)cc3)ccc21`, the survival is 83%. In the case of `CCC(C(=O)NCc1ccccc1OC)n1nc(C)n2c(cc3occc32)c1=O` (configuration not stated), the survival is 80%.

Take `COc1cccc(CNC(=O)c2ccc3oc(=O)n(Cc4ccccc4)c3c2)c1`: the survival was -1% (active). `O=C(CSc1nc2c([nH]c3ccccc32)c(=O)n1-c1ccc(F)cc1)NCc1ccco1`: the survival is 81%. With `CCOC(=O)c1c(C)oc2ncnc(Nc3cc(C)cc(C)c3)c12`, the survival is 94%.

For the compound `CCN(CC)C(=O)Cn1c(=O)sc2ccccc21`, the survival was 85%. `CCN(C(=O)Cn1c(=O)oc2cc(Cl)ccc21)c1cccc(C(F)(F)F)c1`: the survival is 67%.

In the case of `Cc1cccc(C(=O)Nc2c(-c3ccc(F)cc3)nc3ccccn23)c1`, the survival is 91%.

With `O=S(=O)(NC1CCc2ccccc21)c1ccc(S(=O)(=O)N2CCCC2)cc1` (configuration not stated), the survival is 82%. As to `Cc1cc(C)cc(NC(=O)c2cc(S(=O)(=O)NCCC3=CCCCC3)ccc2F)c1`, the survival was 67%. For `COc1ccc(N(Cc2nnc3n2CCCCC3)C(=O)Nc2ccc(Cl)cc2)cc1Cl`, the survival was 85%. Then `Cn1cc(-c2cc3n(n2)CCC(=O)N3CCCC(=O)NCc2ccccc2Cl)c2ccccc21`, with 109%; and `Fc1ccccc1Cn1c(-c2ccccc2)nc2ccccc21`, with 1% (active).

In the case of `CCN1c2ccccc2-c2nc(SCC(=O)NCc3ccc(C)cc3)ncc2S1(=O)=O`, the survival was 105%. Take `CCOc1ccccc1N1CCN(C(=O)C2CCN(Cc3ccc(OC)cc3)CC2)CC1`: the survival was 98%. In the case of `COC(=O)c1ccc(NC(=O)c2c(-c3ccccc3)c(-c3ccccc3)nn(C)c2=O)cc1`, the survival is 58%. With `COc1ccc(OC)c2sc(N3CCN(C(=O)C(C)(C)C)CC3)nc12`, the survival is 89%. As for `COc1cc(OC)c(NC(=O)NCc2ccc3c(c2)CCN3C(C)=O)cc1Cl`, the survival is 124%. On to `COC(=O)c1sccc1S(=O)(=O)N(CC(=O)Nc1cc(F)ccc1F)c1ccc(C)c(C)c1`, for which the survival was 128%.

Regarding `O=c1c2ccccc2n(Cc2ccccc2F)c(=O)n1-c1cccc(F)c1`, the survival is 68%. As to `Cc1ccc(NC(=O)c2cc(-c3cccs3)on2)cc1C`, the survival is 45% (active). For `Cc1ccc(C(C)C)c(OCC(=O)Nc2ccc(O)c(-c3nc4cc(Cl)ccc4o3)c2)c1` the value was 73%; for `CCOc1ccc(S(=O)(=O)Nc2cccc(-c3ccc(N4CCC(C)CC4)nn3)c2)cc1`, 86%; for `Cc1cc(C)c2c(CC(=O)Nc3ccccc3C(F)(F)F)coc2c1`, 72%.

For `CCCCN(C)C(=O)c1ccc2c(c1)N(Cc1cccc(Cl)c1)C(=O)c1ccccc1S2=O` (configuration not stated), the survival is 99%. Then `CC1=C(c2ccc(C(C)C)cc2)S(=O)(=O)N=C1N1CCC(C(=O)NCc2ccc(C)o2)CC1`, with 67%; and `Cc1cccc(C(=O)Nc2nnc(S(=O)(=O)N(C)Cc3ccc(Cl)cc3)s2)c1`, with 95%; and `Cc1cc(N2CCCCC2)nc2ccc(NC(=O)/C=C/c3ccccc3OC(C)C)cc12`, with 73%. For `O=C(NCc1cccc(Cl)c1)c1ccc(NC(=O)N2CCSc3ccccc32)cc1` the value was 57%.

Turning to `Cc1ccccc1-c1nc(NC(=O)CSc2ncnc3sc4c(c23)CCCC4)ns1`, the survival was 92%. For `CCOC(=O)c1cc(OC(=O)c2cc(OC)c(OC)c(OC)c2)n(-c2ccccc2)n1` the value was 54% (active).

For `O=C(O)CCc1ccc(-c2ccccc2)n1-c1cccc(Br)c1`, the survival is 65%. With `COc1ccc(CCN2C(=O)c3[nH]nc(-c4ccccc4O)c3C2c2ccccc2)cc1` (configuration not stated), the survival is 22% (active). Consider `O=C(Nc1cccc(C(F)(F)F)c1)Nc1ccc2snnc2c1`, for which the survival is 11% (active). Then `Cc1ccc(N2C(=O)C(CC(=O)Nc3ccccc3)N(CCC3=CCCCC3)C2=O)cc1` (configuration not stated), with 67%.

With `Cc1ccc(Nc2cc(C(=O)NCc3cccs3)c3ccccc3n2)c(C)c1`, the survival was 72%. Consider `Cc1ccc(OCCn2c(CCNC(=O)C3CCCCC3)nc3ccccc32)cc1`, for which the survival is 61%. With `Cc1ccc(C)n1-c1nnc(N2CCCC(C(=O)NCc3ccc(F)cc3)C2)s1` (configuration not stated), the survival was 93%. As for `CCOC(=O)c1ccc(NC2=CC(c3ccc(O)c(OCC)c3)N(c3ccc(C(=O)OCC)cc3)C2=O)cc1` (configuration not stated), the survival was 59%. As to `Cc1nc(N2CCCC2)c2c(C(=O)N3CCN(c4cc(Cl)ccc4C)CC3)c(C)oc2n1`, the survival is 102%. `CN(C)c1ccc(-c2nc(-c3ccncc3)no2)cc1[N+](=O)[O-]`: the survival is 81%. Then `O=C1CC(CSc2nnnn2-c2ccccc2)=NN1`, with 101%; and `COc1cccc2sc(N3CCN(C(=O)CS(=O)(=O)c4ccc(Cl)cc4)CC3)nc12`, with -4% (active); and `Cc1cc(C)cc(OCC(=O)Nc2ccc(-c3nc4ccccc4o3)cc2)c1`, with 51%. `O=C(NCC(c1ccco1)S(=O)(=O)c1ccc(Cl)cc1)c1ccc(C(F)(F)F)cc1` (configuration not stated): the survival was 17% (active). As for `COc1ccc(-c2cc(C(F)(F)F)n3nc(C(=O)Nc4cc(C)ccc4C)cc3n2)cc1`, the survival is 70%. Then `COc1ccc(Cl)cc1NC(=O)CCCn1c(=O)c2cccn2c2cccnc21`, with 87%. Then `COc1ccc(-c2cc(OC(=O)c3cccc(Cl)c3)c3c(C)oc(C)c3c(=O)c2)cc1`, with 132%; and `CCc1cccc(NC(=O)Cn2c(=O)n3nc(-c4cccc(F)c4)nc3c3ccccc32)c1`, with 52% (active). Take `COc1ccc(OCCn2c(C(C)Oc3ccccc3)nc3ccccc32)cc1` (configuration not stated): the survival is 48% (active).

With `Cc1cccc(N(C)S(=O)(=O)c2ccc3c(c2)NC(=O)CC(=O)N3)c1`, the survival was 86%. As for `CCOc1ccccc1NC(=O)N(C)CCc1c(C)nn(CC)c1C`, the survival is 120%. For `Cc1ccccc1OCc1nnc(SCC(=O)N(Cc2ccccc2)C(C)(C)C)o1` the value was 59% (active); for `CCOC(=O)c1c(NC(=O)CS(=O)(=O)c2ccc(C)cc2)sc2c1CCC(C)C2` (configuration not stated), 102%; for `CC(C)OCCCN1C(=O)c2[nH]nc(-c3ccccc3O)c2C1c1cccc(OCc2ccccc2)c1` (configuration not stated), 49%. With `CCOC(=O)c1sc(NC(=O)c2cc(-c3ccc(F)cc3)on2)c(C(=O)OCC)c1C`, the survival was 65%. For the compound `CCOC(=O)c1ccccc1NC(=O)N(C(C)C)C1CCN(C(C)=O)CC1`, the survival was 73%.
